Experimental data from the supplement of paper PMC10849652.
The full data set covers some 8,800 targets. This sample favours those with a hit. About 0.5% of all pairs of compound and target were hits. A number with no mark means an inactive call.

How the values were obtained:
Assay in all cases: log2 fold change, soluble protein after heating vs DMSO (PISA); higher = thermal stabilisation; K562 lysate, 10 uM; active = over 0.2 and 3.5 SD of the protein, either way, in both replicates (recomputed)
[1] = compound: CCCS(=O)(=O)Nc1ccc(F)c(C(=O)c2c[nH]c3ncc(-c4ccc(Cl)cc4)cc23)c1F [vemurafenib]
How it was run: (§1)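 Pellets of K562 cells were dounce-homogenised in PBS pH 7.4 with 1 mM MgCl2, and the crude extract was held at 1 mg/mL protein for a 30 min treatment with 10 μM compound. Aliquots were heated for 3 min over 48°C-58°C and pooled before NP-40 was added to 0.5% at 4°C. The supernatant from 21,000xg for 90 min was quantified by TMTpro 16plex LC-MS/MS with channel sums equalised. Values are reported from duplicates as log-two fold change in thermal stability relative to solvent controls.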

[2] = compound: CCCS(=O)(=O)Nc1ccc(F)c(C(=O)c2c[nH]c3ncc(Cl)cc23)c1F
How it was run: as §1

[3] = compound: CCN(CCCOc1ccc2c(Nc3cc(CC(=O)Nc4cccc(F)c4)[nH]n3)ncnc2c1)CCOP(=O)(O)O [barasertib]
How it was run: as §1

[4] = compound: CC[C@@H]1C(=O)N(C)c2cnc(Nc3ccc(C(=O)NC4CCN(C)CC4)cc3OC)nc2N1C1CCCC1
How it was run: as §1

[5] = compound: CC[C@@H]1C(=O)N(C)c2cnc(Nc3ccc(C(=O)N[C@H]4CC[C@H](N5CCN(CC6CC6)CC5)CC4)cc3OC)nc2N1C(C)C [volasertib]
How it was run: as §1

[6] = compound: CCn1c(C(=O)N(C2CC2)C2CC2)cc2c3c(ncn3C)c(Nc3cc(C)n(C)n3)nc21
How it was run: as §1

[7] = compound: CCn1cc(-c2ccnc3[nH]c(-c4cccc(CN(C)C)c4)cc23)c(-c2ccc(NC(=O)N(C)C)cc2)n1
How it was run: as §1

[8] = compound: CN1CCC(CNc2ccc3ncc(-c4cccc(OC(F)(F)F)c4)n3n2)CC1
How it was run: as §1

[9] = compound: CN1CCN(CCOc2cc(OC3CCOCC3)c3c(Nc4c(Cl)ccc5c4OCO5)ncnc3c2)CC1 [saracatinib]
How it was run: as §1

[10] = compound: CN1CCN(c2nc(C3=C(c4c[nH]c5ccccc45)C(=O)NC3=O)c3ccccc3n2)CC1 [sotrastaurin]
How it was run: as §1

UniProt Q15366, sequence (Q15366 whole entry, looked up): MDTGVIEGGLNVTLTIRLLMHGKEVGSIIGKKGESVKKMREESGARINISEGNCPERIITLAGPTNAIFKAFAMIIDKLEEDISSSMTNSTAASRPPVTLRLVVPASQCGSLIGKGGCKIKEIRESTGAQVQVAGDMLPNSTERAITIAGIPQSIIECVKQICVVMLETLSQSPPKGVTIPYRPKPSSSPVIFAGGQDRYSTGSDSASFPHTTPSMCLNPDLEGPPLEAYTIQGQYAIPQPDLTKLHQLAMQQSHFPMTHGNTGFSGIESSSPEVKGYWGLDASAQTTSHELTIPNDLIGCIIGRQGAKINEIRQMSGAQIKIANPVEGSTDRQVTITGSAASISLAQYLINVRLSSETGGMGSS
UniProt Q15173, sequence (Q15173 whole entry, looked up): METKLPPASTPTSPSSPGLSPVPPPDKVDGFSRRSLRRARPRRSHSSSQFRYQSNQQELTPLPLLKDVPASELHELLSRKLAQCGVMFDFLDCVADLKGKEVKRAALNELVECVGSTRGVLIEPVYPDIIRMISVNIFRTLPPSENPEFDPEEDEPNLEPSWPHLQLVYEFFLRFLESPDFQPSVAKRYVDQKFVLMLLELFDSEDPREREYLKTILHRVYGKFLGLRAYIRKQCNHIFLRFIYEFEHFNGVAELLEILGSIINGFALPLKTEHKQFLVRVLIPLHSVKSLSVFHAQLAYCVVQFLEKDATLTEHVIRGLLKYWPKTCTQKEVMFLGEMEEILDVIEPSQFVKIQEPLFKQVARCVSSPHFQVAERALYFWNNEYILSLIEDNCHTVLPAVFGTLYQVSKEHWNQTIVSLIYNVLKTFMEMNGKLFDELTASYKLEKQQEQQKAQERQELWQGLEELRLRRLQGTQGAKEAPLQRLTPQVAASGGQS
UniProt O60825, sequence (O60825 whole entry, looked up): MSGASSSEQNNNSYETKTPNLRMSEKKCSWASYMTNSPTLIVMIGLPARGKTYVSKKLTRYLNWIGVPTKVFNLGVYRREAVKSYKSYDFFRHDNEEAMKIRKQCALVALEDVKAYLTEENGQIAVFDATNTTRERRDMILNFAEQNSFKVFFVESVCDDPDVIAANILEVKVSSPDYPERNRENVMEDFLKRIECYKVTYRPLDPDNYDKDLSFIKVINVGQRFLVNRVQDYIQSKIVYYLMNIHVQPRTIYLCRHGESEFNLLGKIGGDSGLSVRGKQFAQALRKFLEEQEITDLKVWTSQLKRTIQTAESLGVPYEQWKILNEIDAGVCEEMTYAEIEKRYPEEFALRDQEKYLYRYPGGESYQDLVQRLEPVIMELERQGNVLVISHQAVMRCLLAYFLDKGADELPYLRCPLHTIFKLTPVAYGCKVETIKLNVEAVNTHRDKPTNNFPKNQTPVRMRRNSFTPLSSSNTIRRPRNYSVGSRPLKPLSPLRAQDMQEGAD
UniProt O15530, sequence (O15530 whole entry, looked up): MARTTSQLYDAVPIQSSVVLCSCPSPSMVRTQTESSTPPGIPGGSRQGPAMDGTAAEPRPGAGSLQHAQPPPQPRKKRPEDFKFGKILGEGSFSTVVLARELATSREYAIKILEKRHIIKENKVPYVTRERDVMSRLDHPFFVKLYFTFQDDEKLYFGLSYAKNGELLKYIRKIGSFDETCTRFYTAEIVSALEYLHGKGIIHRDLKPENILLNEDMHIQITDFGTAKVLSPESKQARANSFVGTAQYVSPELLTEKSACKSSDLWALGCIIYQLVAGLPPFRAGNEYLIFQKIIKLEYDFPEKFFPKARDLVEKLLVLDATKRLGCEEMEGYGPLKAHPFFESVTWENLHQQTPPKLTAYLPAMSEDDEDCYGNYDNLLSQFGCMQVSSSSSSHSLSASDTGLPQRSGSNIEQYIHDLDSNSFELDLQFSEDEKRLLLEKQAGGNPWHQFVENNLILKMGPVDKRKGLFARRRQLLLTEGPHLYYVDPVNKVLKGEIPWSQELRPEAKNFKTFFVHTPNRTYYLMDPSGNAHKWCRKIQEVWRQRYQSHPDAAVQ
UniProt Q9H3S7, sequence (Q9H3S7 whole entry, looked up): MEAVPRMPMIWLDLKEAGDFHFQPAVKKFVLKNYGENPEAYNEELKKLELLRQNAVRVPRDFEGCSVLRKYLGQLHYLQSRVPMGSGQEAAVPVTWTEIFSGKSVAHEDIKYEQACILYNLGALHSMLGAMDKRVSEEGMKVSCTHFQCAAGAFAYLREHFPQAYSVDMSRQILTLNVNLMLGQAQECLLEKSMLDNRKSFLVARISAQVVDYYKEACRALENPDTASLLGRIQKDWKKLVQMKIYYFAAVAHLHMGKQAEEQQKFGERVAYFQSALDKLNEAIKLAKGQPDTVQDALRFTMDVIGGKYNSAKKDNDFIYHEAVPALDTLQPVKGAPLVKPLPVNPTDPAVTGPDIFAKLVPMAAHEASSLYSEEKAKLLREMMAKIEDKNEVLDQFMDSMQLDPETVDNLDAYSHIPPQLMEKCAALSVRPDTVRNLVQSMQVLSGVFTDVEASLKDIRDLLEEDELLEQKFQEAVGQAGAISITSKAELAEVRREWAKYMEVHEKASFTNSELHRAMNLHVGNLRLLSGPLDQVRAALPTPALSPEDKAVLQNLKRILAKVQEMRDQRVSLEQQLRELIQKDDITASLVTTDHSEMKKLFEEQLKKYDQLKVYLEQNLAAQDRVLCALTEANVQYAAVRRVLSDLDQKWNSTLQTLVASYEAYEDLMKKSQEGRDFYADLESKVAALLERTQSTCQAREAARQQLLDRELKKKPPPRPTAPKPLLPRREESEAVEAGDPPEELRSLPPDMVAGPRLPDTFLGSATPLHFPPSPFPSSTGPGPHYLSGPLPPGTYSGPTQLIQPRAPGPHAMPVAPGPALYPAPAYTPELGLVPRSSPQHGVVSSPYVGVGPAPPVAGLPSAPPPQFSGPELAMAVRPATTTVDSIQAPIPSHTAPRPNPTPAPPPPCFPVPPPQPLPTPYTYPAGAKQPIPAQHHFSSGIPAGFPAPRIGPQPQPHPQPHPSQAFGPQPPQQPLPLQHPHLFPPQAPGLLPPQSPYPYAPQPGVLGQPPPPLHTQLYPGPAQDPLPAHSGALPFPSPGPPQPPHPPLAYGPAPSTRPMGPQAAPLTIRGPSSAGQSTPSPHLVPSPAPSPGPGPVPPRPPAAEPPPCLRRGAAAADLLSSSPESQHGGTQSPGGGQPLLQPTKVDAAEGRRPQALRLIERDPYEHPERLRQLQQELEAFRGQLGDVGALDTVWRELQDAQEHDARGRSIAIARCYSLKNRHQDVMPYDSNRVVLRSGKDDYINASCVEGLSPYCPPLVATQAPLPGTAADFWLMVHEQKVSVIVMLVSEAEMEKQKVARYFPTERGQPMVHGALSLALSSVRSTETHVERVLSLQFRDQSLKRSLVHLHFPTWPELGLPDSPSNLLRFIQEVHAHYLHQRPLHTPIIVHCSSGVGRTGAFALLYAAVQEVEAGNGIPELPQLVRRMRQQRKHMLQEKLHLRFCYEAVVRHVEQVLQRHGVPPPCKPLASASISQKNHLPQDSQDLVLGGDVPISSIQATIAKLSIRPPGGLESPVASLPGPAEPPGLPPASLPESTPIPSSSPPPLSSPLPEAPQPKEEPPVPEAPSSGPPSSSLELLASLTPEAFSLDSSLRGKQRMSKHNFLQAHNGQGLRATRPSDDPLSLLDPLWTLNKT
UniProt Q9NVM4, sequence (Q9NVM4 whole entry, looked up): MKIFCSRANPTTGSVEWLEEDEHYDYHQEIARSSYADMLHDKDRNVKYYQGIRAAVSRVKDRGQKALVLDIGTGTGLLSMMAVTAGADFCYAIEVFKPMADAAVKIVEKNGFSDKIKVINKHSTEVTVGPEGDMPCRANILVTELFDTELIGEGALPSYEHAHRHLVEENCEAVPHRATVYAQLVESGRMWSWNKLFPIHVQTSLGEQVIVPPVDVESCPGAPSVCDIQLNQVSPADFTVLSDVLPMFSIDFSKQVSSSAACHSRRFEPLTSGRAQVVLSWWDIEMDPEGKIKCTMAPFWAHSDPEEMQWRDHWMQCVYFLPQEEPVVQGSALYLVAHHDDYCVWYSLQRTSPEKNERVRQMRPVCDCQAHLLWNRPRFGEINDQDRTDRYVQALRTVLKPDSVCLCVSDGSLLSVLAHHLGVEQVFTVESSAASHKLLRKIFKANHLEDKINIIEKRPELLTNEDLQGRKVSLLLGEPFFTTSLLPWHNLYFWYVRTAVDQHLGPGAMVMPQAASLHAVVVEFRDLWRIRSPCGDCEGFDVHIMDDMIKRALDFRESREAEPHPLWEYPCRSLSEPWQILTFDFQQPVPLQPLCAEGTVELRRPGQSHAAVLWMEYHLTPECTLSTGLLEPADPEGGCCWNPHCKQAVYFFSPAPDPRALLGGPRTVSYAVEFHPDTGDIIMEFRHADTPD
UniProt Q8NA72, sequence (Q8NA72 whole entry, looked up): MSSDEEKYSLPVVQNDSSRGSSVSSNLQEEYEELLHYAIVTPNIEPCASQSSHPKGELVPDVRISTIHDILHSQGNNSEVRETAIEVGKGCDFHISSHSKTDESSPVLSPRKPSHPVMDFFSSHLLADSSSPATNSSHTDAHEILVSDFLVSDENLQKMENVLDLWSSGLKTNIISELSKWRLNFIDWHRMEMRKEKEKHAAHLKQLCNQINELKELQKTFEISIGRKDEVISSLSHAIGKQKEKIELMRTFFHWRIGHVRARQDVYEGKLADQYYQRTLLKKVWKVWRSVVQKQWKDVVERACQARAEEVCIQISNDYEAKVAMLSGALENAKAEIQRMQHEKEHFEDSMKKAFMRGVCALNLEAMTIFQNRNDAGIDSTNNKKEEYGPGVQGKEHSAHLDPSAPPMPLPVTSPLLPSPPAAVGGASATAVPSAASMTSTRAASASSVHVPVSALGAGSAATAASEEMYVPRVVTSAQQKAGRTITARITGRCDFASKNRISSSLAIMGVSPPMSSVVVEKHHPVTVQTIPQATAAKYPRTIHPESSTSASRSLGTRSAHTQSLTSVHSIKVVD
UniProt P06454, sequence (P06454 whole entry, looked up): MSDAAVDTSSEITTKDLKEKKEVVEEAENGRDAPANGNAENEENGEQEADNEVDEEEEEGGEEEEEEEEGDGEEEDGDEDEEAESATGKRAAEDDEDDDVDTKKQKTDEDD

Row | Target | log2 fold change [1] | log2 fold change [2] | log2 fold change [3] | log2 fold change [4] | log2 fold change [5] | log2 fold change [6] | log2 fold change [7] | log2 fold change [8] | log2 fold change [9] | log2 fold change [10]
1 | PIK3C3 (UniProt Q8NEB9) | 0.032 | 0.019 | -0.012 | 0.098 | -0.025 | -0.075 | -0.226 | 0.121 | 0.008 | 0.007
2 | PFKFB2 (UniProt O60825) | -0.011 | 0.011 | 0.008 | 0.004 | -0.025 | 0.015 | -0.021 | -0.029 | 0.012 | 0.002
3 | PRKAB2 (UniProt O43741) | 0.022 | 0.104 | -0.081 | 0 | -0.05 | -0.094 | -0.85 (active) | 0.303 | 0.029 | 0.026
4 | PPP2R5B (UniProt Q15173) | -0.036 | 0 | -0.016 | -0.057 | 0.031 | 0 | -0.01 | -0.079 | 0.001 | -0.074
5 | PRMT7 (UniProt Q9NVM4) | 0.058 | -0.006 | 0.018 | -0.02 | 0.001 | -0.013 | 0.013 | 0.003 | 0.045 | 0.009
6 | PRC1 (UniProt O43663) | 0.048 | 0.03 | 0.063 | -0.057 | -0.028 | 0 | -0.004 | -0.094 | 0.025 | 0.005
7 | PIP4P2 (UniProt Q8N4L2) | 0.038 | 0.031 | 0.311 | 0.039 | 0.01 | -0.016 | 0.022 | 0.03 | 0.038 | -0.16
8 | PRIM2 (UniProt P49643) | 0.025 | 0.04 | -0.005 | -0.034 | -0.048 | 0.019 | -0.027 | -0.046 | -0.03 | 0.02
9 | PDE4DIP isoform 4 (UniProt Q5VU43) | 0.027 | 0.011 | 0.092 | 0.046 | 0.025 | 0.04 | -0.04 | -0.005 | 0.034 | -0.014
10 | PICALM (UniProt H0YEH1) | 0.05 | -0.094 | -0.018 | -0.008 | -0.011 | -0.014 | -0.54 (active) | 0.248 | 0.056 | 0.126
11 | PTPN23 (UniProt Q9H3S7) | -0.008 | 0 | 0.003 | -0.006 | -0.042 | 0.026 | -0.017 | 0.007 | 0.008 | -0.001
12 | PLEKHF1 (UniProt Q96S99) | 0.019 | -0.008 | 0.004 | -0.004 | 0.002 | 0.059 | -0.062 | 0.018 | 0.007 | -0.028
13 | PIGO (UniProt Q8TEQ8) | -0.112 | 0.109 | 0.064 | 0.013 | -0.069 | -0.081 | -0.029 | -0.043 | -0.013 | -0.499 (active)
14 | PCBP2 isoform 8 (UniProt Q15366) | 0.078 | 0.051 | 0.016 | 0.001 | -0.05 | -0.152 | 0.054 | -0.003 | -0.018 | -0.045
15 | PLA2G4B isoform 6 (UniProt P0C869) | 0.05 | 0.069 | 0.002 | 0.144 | 0.018 | -0.191 | 0.034 | -0.014 | 0.101 | -0.168
16 | POC5 (UniProt Q8NA72) | -0.062 | -0.049 | 0.014 | 0.17 | 0 | -0.045 | 0.021 | -0.011 | -0.087 | -0.046
17 | PTPN7 isoform 3 (UniProt P35236) | 0.016 | 0.06 | 0.026 | -0.025 | -0.06 | 0.063 | -0.076 | 0.124 | 0.005 | 0.015
18 | PDPK1 (UniProt O15530) | -0.03 | -0.002 | -0.027 | -0.06 | -0.047 | 0.012 | 0.041 | -0.017 | -0.025 | 0.133
19 | PFN1 (UniProt P07737) | -0.01 | -0.01 | 0.012 | 0.02 | 0.015 | 0.02 | -0.02 | 0.028 | -0.004 | -0.005
20 | PIP4K2B (UniProt P78356) | 0.016 | 0.012 | -0.045 | 0.21 (active) | 0.092 | 0.038 | 0.048 | 0.065 | -0.045 | -0.009
21 | PSMB9 (UniProt P28065) | -0.105 | 0.037 | 0.158 | 0.335 (active) | 0.028 | -0.06 | -0.165 | 0.027 | 0.037 | 0.018
22 | PWP2 (UniProt Q15269) | 0.033 | 0.045 | 0.044 | 0.006 | -0.013 | 0.018 | 0.015 | -0.038 | 0.015 | 0.052
23 | PRKDC (UniProt P78527) | 0.132 | 0.014 | -0.009 | -0.058 | -0.062 | 0.063 | -0.12 | 0.097 | -0.007 | 0.048
24 | PIR (UniProt O00625) | -0.023 | 0.098 | -0.005 | 0.025 | 0.019 | -0.055 | 0.205 | -0.024 | -0.006 | -0.028
25 | PTMA (UniProt P06454) | 0.022 | -0.049 | 0.018 | 0.06 | 0.004 | -0.031 | 0.569 (active) | -0.337 (active) | -0.061 | 0.04
26 | PCBP2 (UniProt H3BRU6) | 0.13 | -0.031 | -0.115 | 0.085 | 0.036 | -0.082 | -0.041 | 0.047 | 0.1 | 0.179
27 | PIP4K2C (UniProt Q8TBX8) | 0.039 | -0.028 | -0.045 | 0.463 (active) | 0.206 | 0.103 | -0.114 | 0.225 | -0.01 | -0.019
28 | PHKA2 (UniProt P46019) | -0.065 | 0.053 | 0.072 | 0.059 | 0.021 | 0.024 | 0.009 | -0.084 | 0.002 | -0.058
29 | PFDN2 (UniProt Q9UHV9) | -0.049 | 0 | 0.064 | -0.022 | 0.029 | 0.082 | 0.471 (active) | -0.049 | 0.009 | 0.039
30 | PPP2CA (UniProt P67775) | 0.061 | -0.008 | -0.012 | 0.032 | -0.012 | 0.02 | 0.13 | 0.049 | 0.039 | -0.047
